In PubChem BioAssay (NCI) one finds growth data, which are given here for eight compounds.

Test systems include SK-MEL-2 melanoma; EKVX NSCLC; SN12C renal; UO-31 renal; TK-10 renal; ACHN renal; CAKI-1 renal; A498 renal; CCRF-CEM leukemia; MOLT-4 leukemia; SR leukemia; RPMI-8226 leukemia; OVCAR-8 ovarian; OVCAR-5 ovarian; OVCAR-4 ovarian; SK-OV-3 ovarian; IGROV1 ovarian; OVCAR-3 ovarian; HS 578T breast; NCI/ADR-RES ovarian.
Holding throughout (test): NCI-60 one-dose screen, 48 h (100 = growth as untreated, 0 = no growth, -100 = all killed)
Holding throughout (details): 10 µM unless noted

The structures appear in SMILES notation. Compounds without any hit were thinned out: in the full panel of roughly 83,000, 20% have a hit.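 Step 1: grow cells in 96-well plates. Step 2: add test compound at a single concentration. Step 3: incubate 48 h. Step 4: record percent growth.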 Unmarked numbers belong to inactive results. Active and inactive are the calls of the source. Rule for the calls: active = growth percent below 10; inactive = the rest.

`Cc1ccc2nc(/C=C/c3ccc(N(C)C)cc3)cc(C)c2c1`: the growth was 34.8% with SK-MEL-2 melanoma; 52.4% in the assay on EKVX NSCLC; 35.6% in the assay with SN12C renal; 33.5% in the assay on UO-31 renal; 43.8% in the assay on TK-10 renal; 32.9% in the assay on ACHN renal. Also, the growth in the assay on CAKI-1 renal is 18.2%; in the assay on A498 renal it was 27.2%; with CCRF-CEM leukemia, 17.1%; in the assay on MOLT-4 leukemia, 40%; in the assay with SR leukemia, 22.1%; in the assay with RPMI-8226 leukemia, 34.1%. In addition, the growth with OVCAR-8 ovarian is 41.4%; in the assay on OVCAR-5 ovarian it was 73.1%; in the assay with OVCAR-4 ovarian, 85.5%; in the assay on SK-OV-3 ovarian, 31.4%; in the assay on IGROV1 ovarian it was 49%; in the assay with OVCAR-3 ovarian, -2.23% (active). For the same compound, the values for the growth in the assay on HS 578T breast and in the assay on NCI/ADR-RES ovarian were 34.9% and 25.2%, respectively.
Consider `COC(=O)c1nc(-c2ccc(C)cc2)oc1N1CCOCC1`, for which the growth in the assay on SK-MEL-2 melanoma was 106%; with EKVX NSCLC, 92.8%; in the assay with SN12C renal it was 93.1%; with UO-31 renal, 83.7%; in the assay with TK-10 renal, 81.6%; with ACHN renal, 102%. Moreover, the growth with CAKI-1 renal is 90.3%; with A498 renal, 77.4%; in the assay with CCRF-CEM leukemia, 85%; in the assay on MOLT-4 leukemia it was 80.8%; in the assay on SR leukemia, 80.3%; in the assay on RPMI-8226 leukemia it was 88%. Besides, the growth with OVCAR-8 ovarian was 107%; in the assay on OVCAR-5 ovarian, 88.1%; with OVCAR-4 ovarian it was 109%; in the assay with SK-OV-3 ovarian, 94.9%; with IGROV1 ovarian, 89.5%; in the assay with OVCAR-3 ovarian it was 107%. In addition, the growth in the assay with HS 578T breast is 108%; in the assay with NCI/ADR-RES ovarian it was 96.7%.
Take `N#Cc1nn(-c2ccccn2)c(N)c1C#N`: the growth with SK-MEL-2 melanoma is 93.7%; in the assay on EKVX NSCLC it was 94%; with SN12C renal, 105%; with UO-31 renal, 91.1%; with TK-10 renal it was 98.7%; in the assay with ACHN renal it was 99.6%. Also, the growth with CAKI-1 renal is 92.7%; with A498 renal, 106%; in the assay on CCRF-CEM leukemia, 105%; in the assay on MOLT-4 leukemia, 92.9%; with SR leukemia, 86.2%; in the assay with RPMI-8226 leukemia it was 110%. Also, the growth was 106% with OVCAR-8 ovarian; 97.5% in the assay on OVCAR-5 ovarian; 105% in the assay on OVCAR-4 ovarian; 91.5% with SK-OV-3 ovarian; 108% in the assay on IGROV1 ovarian; 114% with OVCAR-3 ovarian. In addition, the growth with HS 578T breast was 105%; in the assay with NCI/ADR-RES ovarian it was 104%.
On to `COc1ccc(-c2cc(-c3ccc(Nc4nc(Nc5ccc(Cl)cc5)nc(Nc5ccc(Cl)cc5)n4)cc3)no2)cc1`, for which the growth was 58.1% with SK-MEL-2 melanoma; 76.3% in the assay with EKVX NSCLC; 94% in the assay on SN12C renal; 65.3% in the assay on UO-31 renal; 108% in the assay with TK-10 renal; 83.6% with ACHN renal. The growth was 83.3% in the assay on CAKI-1 renal; 86.8% in the assay with A498 renal; 38.9% in the assay on CCRF-CEM leukemia; 9.97% (active) in the assay with MOLT-4 leukemia; 2.43% (active) in the assay on SR leukemia; 12.5% in the assay on RPMI-8226 leukemia. In addition, the growth in the assay with OVCAR-8 ovarian is 85.7%; with OVCAR-5 ovarian it was 86%; in the assay on OVCAR-4 ovarian, 77.4%; in the assay on SK-OV-3 ovarian, 127%; with IGROV1 ovarian it was 63.8%; with OVCAR-3 ovarian it was 71.1%. Further, the growth is 90.2% with HS 578T breast and 81.8% in the assay with NCI/ADR-RES ovarian.
On to `CC1=C([Se]CC(OC(=O)[C@@H](CO)NC(=O)OC(C)(C)C)C(=O)NCCCCCC(=O)OCc2ccccc2)C(=O)c2ccccc2C1=O` (stereo not given in full), for which the growth in the assay on SK-MEL-2 melanoma is -79.9% (active); with EKVX NSCLC it was -75.5% (active); in the assay on SN12C renal, -72.9% (active); in the assay with UO-31 renal, -99.8% (active); in the assay on TK-10 renal, -95.8% (active); with ACHN renal, -83.3% (active). Moreover, the growth was -86.5% (active) in the assay on CAKI-1 renal; 31.2% with A498 renal; -8.88% (active) in the assay with CCRF-CEM leukemia; -21.6% (active) in the assay on MOLT-4 leukemia; -4.61% (active) in the assay with SR leukemia; -28.9% (active) in the assay with RPMI-8226 leukemia. Also, the growth was -82.4% (active) in the assay with OVCAR-8 ovarian; -70.5% (active) in the assay with OVCAR-5 ovarian; -98.1% (active) with OVCAR-4 ovarian; -60.1% (active) with SK-OV-3 ovarian; -93.9% (active) in the assay with IGROV1 ovarian; -82.1% (active) in the assay with OVCAR-3 ovarian. Moreover, the growth in the assay with HS 578T breast is 2.05% (active); with NCI/ADR-RES ovarian, -76.6% (active).
For `COc1cc2c(cc1-c1c(C)noc1C)ncc1nc(C3CCOCC3)n(C3CCC(OC(F)F)CC3)c12` (stereo not given), the growth is 63.5% with SK-MEL-2 melanoma; 60.9% with EKVX NSCLC; 79.8% in the assay on SN12C renal; 14.5% in the assay on UO-31 renal; 21.4% with TK-10 renal; 54.2% in the assay on ACHN renal. The growth in the assay on CAKI-1 renal is 42.6%; in the assay on A498 renal it was 41.7%; with CCRF-CEM leukemia, 58.9%; with MOLT-4 leukemia it was 68.6%; in the assay with SR leukemia, 36.4%; with RPMI-8226 leukemia, 18%. The growth in the assay on OVCAR-8 ovarian was 69.1%; with OVCAR-5 ovarian it was 71%; with OVCAR-4 ovarian, 48.8%; with SK-OV-3 ovarian, 17.3%; in the assay on IGROV1 ovarian it was 55.7%; in the assay on OVCAR-3 ovarian it was 44.7%. The growth in the assay on HS 578T breast is 54.9%; with NCI/ADR-RES ovarian, 53.7%.
On to `CC1(C)CC(=O)C2=C(C1)OC(C(=O)c1ccccc1)C2c1cccc(Oc2ccccc2)c1` (stereo not given), for which the growth in the assay with SK-MEL-2 melanoma was 25%; in the assay on EKVX NSCLC it was 36.4%; in the assay on SN12C renal, 38.7%; in the assay on UO-31 renal, 15.6%; in the assay with TK-10 renal, 63.8%; with ACHN renal, 32.7%. Besides, the growth in the assay with CAKI-1 renal is 41.6%; in the assay with A498 renal it was 49.6%; with CCRF-CEM leukemia, 34.5%; in the assay with MOLT-4 leukemia, 12.2%; with SR leukemia it was 26.2%; with RPMI-8226 leukemia, 34.6%. Moreover, the growth in the assay on OVCAR-8 ovarian was 48.5%; in the assay with OVCAR-5 ovarian, 88.7%; with OVCAR-4 ovarian, 28.6%; in the assay with SK-OV-3 ovarian, 64%; in the assay on IGROV1 ovarian, 89.5%; with OVCAR-3 ovarian, 64.2%. The results for the growth in the assay on HS 578T breast and in the assay with NCI/ADR-RES ovarian were 68.4% and 38.3%, respectively.
Consider `COc1cc(C(=O)n2nc(NCCCc3ccccc3)c3cc(N)ccc32)cc(OC)c1OC`, for which the growth with SK-MEL-2 melanoma is 87.6%; in the assay with EKVX NSCLC, 87.3%; in the assay with SN12C renal it was 99.3%; in the assay with UO-31 renal, 68.6%; in the assay with TK-10 renal, 97.7%; in the assay with ACHN renal, 91.3%. The growth in the assay with CAKI-1 renal is 92.6%; with A498 renal it was 88.7%; in the assay on CCRF-CEM leukemia, 69.4%; with MOLT-4 leukemia, 78.6%; in the assay with SR leukemia, 52.3%; in the assay on RPMI-8226 leukemia, 69.5%. Further, the growth was 82.8% in the assay on OVCAR-8 ovarian; 93.3% with OVCAR-5 ovarian; 105% with OVCAR-4 ovarian; 104% in the assay with SK-OV-3 ovarian; 110% in the assay with IGROV1 ovarian; 101% in the assay on OVCAR-3 ovarian. In addition, the growth in the assay with HS 578T breast was 111%; in the assay on NCI/ADR-RES ovarian, 68.4%.
